Experimental data published in PubChem BioAssay AID602449 (Sanford-Burnham Center for Chemical Genomics, 2012).
The whole screen tested about 360,000 compounds, of which about 5,000 (1.4%) were called active. Shown is part of a subset that was picked to be rich in actives. Values without a mark were called inactive.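 The calls were made as follows: active = inhibition of 50% or more, scaled per plate between neutral and stimulator controls; inactive = the rest.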

Assay: blockers of Ca2+-induced mitochondrial swelling – biochemical, isolated mouse mitochondria, absorbance, primary screen (AID 602449);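 also: 0% = DMSO wells given calcium and 100% = 1 mM EGTA wells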
Details: 30 min, at 10 µM, hits give high values

Compound	inhibition
COc1ccc(CC(=O)Nc2nc(-c3ccc(F)c(F)c3)cs2)cc1OC	108% (active)
COc1ccccc1N(C(=O)Cn1nnc2ccccc21)C(C(=O)NCc1ccco1)c1ccc(C)o1 (stereo unspecified)	4%
C/C(=N/NC(=O)c1cc(Cl)ccc1O)C12CC3CC(CC(C3)C1)C2	9.3%
CCN(CC)C(=O)Oc1ccc(OC(=O)N(CC)CC)cc1	-0.8%
COc1ccc(Cl)cc1NC(=O)CN(C)Cc1ccc(OC)c(OC)c1	0.9%
COc1cccc(N(C(=O)c2snc(C(N)=O)c2N)C(C(=O)NCC2CCCO2)c2c[nH]c3ccccc23)c1 (stereo unspecified)	-1.8%
O=C(Nc1cccc(Cl)c1)c1cncn1-c1ccc(F)cc1	-1.7%
CC1(C(=O)NNC(=S)NCC2CCCO2)CC1(Cl)Cl (stereo unspecified)	-1.4%
O=C(NNC(=S)NCc1ccccc1)c1ccc(OC(F)F)cc1	-1.2%
O=C(CN1C(=O)NC2(CCCCCCC2)C1=O)NCc1ccc(F)cc1	-0.5%
CCc1cc2c(NC(Cc3ccccc3)C(=O)O)ncnc2s1 (stereo unspecified)	1.6%
CCC(C(=O)OC)n1cnc2scc(-c3ccc(C)cc3)c2c1=O (stereo unspecified)	0.8%
O=C1NC(=O)C2C1C(c1ccc([N+](=O)[O-])cc1)=NN2Cc1ccccc1 (stereo unspecified)	0.1%
O=C(Oc1ccccc1Cl)c1ccc(N2CCOCC2)c([N+](=O)[O-])c1	9.1%
Cc1cc(C)cc(OCC(=O)Nc2cc(NC(=O)COc3cc(C)cc(C)c3)cc(C(=O)O)c2)c1	1.6%
Cc1ccc(C(=O)NC23CC4CC(CC(C4)C2)C3)c(Cl)c1	-0.2%
COc1ccc(S(=O)(=O)N2CCN(CC(=O)NCC3(N4CCOCC4)CCCCC3)CC2)cc1	0.2%
CCOC(=O)C1CCCN(C(=O)c2cccc3ccccc23)CC1 (stereo unspecified)	0%
Cc1ccc(NC(=S)NC(NC(=O)Cc2cccc3ccccc23)C(Cl)(Cl)Cl)cc1 (stereo unspecified)	55.5% (active)
COc1ccc(NC(=S)Nc2ccc(S(N)(=O)=O)cc2)c(C)c1	-2.1%
CCCCN(CCCC)CCC(O)c1cc2c(Cl)cc(Cl)cc2c2cc(C(F)(F)F)ccc12 (stereo unspecified)	112% (active)
CCOC(=O)c1sc(=NC(=O)/C=C/c2cccs2)n(C)c1C	1.4%
COc1ccc(NC(=O)COC(=O)C2COc3ccccc3O2)cc1 (stereo unspecified)	-0.6%

Compound	inhibition
CCCOc1ccc(Cc2c(O)nc(SC)[nH]c2=O)cc1C	0.9%
O=C(Cc1ccsc1)N1CCN(S(=O)(=O)c2cc(C(F)(F)F)cc(C(F)(F)F)c2)CC1	53.1% (active)
Cc1ccc2c(c1)C1CN(C)CCC1N2S(=O)(=O)c1cccc(F)c1 (stereo unspecified)	0.2%
O=C(Nc1ccc(Cl)cc1)c1csc([C@H]2C[C@H](O)[C@@H](CO)O2)n1	-0.6%
Cc1ccccc1CNC(=O)CCC(=O)N1Cc2ccccc2Oc2ncccc21	-0.6%
CN1CCN(CCCCOc2cccc3ccccc23)CC1	-0.6%
CCCC(=O)N1CCC1(C)C(=O)Nc1ccc(-n2cncn2)cc1 (stereo unspecified)	-1.3%
O=C(CSc1ncn[nH]1)Nc1nc(-c2cccc([N+](=O)[O-])c2)cs1	8.3%
CC1(C)Cc2c(cnn2-c2cccc(F)c2)C(NC(=O)c2cc[n+]([O-])cc2)C1 (stereo unspecified)	-0.8%
CCC(C)N1C(=O)S/C(=C/c2ccc(Sc3nc4ccccc4[nH]3)o2)C1=O (stereo unspecified)	91.9% (active)
CC1=C(C)CC(C(=O)NC(C)CCc2ccccc2)C(C(=O)O)C1 (stereo unspecified)	-1.3%
CC1(C)CC(=O)c2sc(N)nc2C1	83.2% (active)
N#CC1=C(N)Oc2cc(N)ccc2C1c1ccccc1 (stereo unspecified)	-0.1%
Cc1sc(NC(=O)C2=COCCO2)c(C#N)c1C	-0.9%
CN(C)CCNC(=O)c1cccc(-c2cnc3c(NC=O)cc(-c4cccc(C(F)(F)F)c4)cn23)c1	-2.1%
Cc1cc(C)cc(OCC(=O)Nc2nc3ccc([N+](=O)[O-])cc3s2)c1	50.4% (active)
CC(C)OCCCNc1ncnc2c1[nH]c1ccc(F)cc12	88.4% (active)
CC1CCC(NC(=O)CN(C)S(=O)(=O)c2ccc3c(c2)c(=O)n(C)c(=O)n3C)CC1 (stereo unspecified)	-2.1%
CCCCc1ccc(NC(=O)NCc2cccnc2)cc1	-0.3%
Cc1ccc(NC(=O)c2ccc(Oc3ncccn3)cc2)cc1	0.4%
C=CC[n+]1c(-c2ccc(C)cc2)csc1NNC(=O)Nc1ccccc1	86.7% (active)
CC(=O)c1cccc(NC(=S)N2CCN(S(C)(=O)=O)CC2)c1	0.1%
Cc1nccn1CCC1CCCCN1C(=O)CCc1nnc(-c2ccsc2)o1 (stereo unspecified)	-1.2%

Compound	inhibition
O=C(COc1ccccc1Cl)N1N=C(c2cccs2)CC1c1ccco1 (stereo unspecified)	-0.8%
O=C(Nc1cccc(F)c1)NC1CCCCCCC1	46.7%
CCOc1cc2[nH]c(=O)n(CCC(=O)NCc3ccc(OC)cc3)c(=O)c2cc1OCC	-0.2%
CCOC(=O)CNC(=O)/C=C/c1c(Cl)cccc1Cl	0.6%
COc1ccccc1CNc1nc(Nc2ccccc2Cl)c2sccc2n1	74.5% (active)
CCn1c(CNC(=O)c2cc(OC)c(OC)c(OC)c2)cc2cc(C)ccc21	68.8% (active)
Cn1nccc1C(=O)NC1CCCc2c1cnn2-c1ccccc1F (stereo unspecified)	102% (active)
COc1ccc(NS(=O)(=O)c2ccc(NC(=S)NC(=O)CC(C)C)cc2)cc1	0.5%
Cc1ccc(-n2ncc3c2CC(C)(C)CC3NC(=O)CCc2cnn(C)c2)cc1 (stereo unspecified)	-0.7%
CS(=O)(=O)N(CC(=O)N1CCOCC1)c1cccc(Cl)c1Cl	-0.3%
Cc1ccc(C2CCN(C(=S)Nc3cccc(Cl)c3)C2)cc1 (stereo unspecified)	14.6%
CN(C)C(=O)N=NC(=O)N(C)C	4.3%
C=CCOc1ccccc1CNn1c(C)n[nH]c1=S	-0.7%
O=c1c2ccccc2nc2n1C(CSCc1cccc(C(F)(F)F)c1)CS2 (stereo unspecified)	54% (active)
COc1ccc(CC(=O)N[C@@H](CCSC)c2nc3ccccc3[nH]2)cc1	-1.3%
Cc1cccc(NC(=S)Nc2ccc(Cl)c(Cl)c2)c1	101% (active)
CCOc1cc(CNn2c(C)nnc2SCC(=O)NC(C)(C)C)ccc1OCC(=O)NC(C)(C)C	-1.3%
COC(=O)c1ccccc1Sc1c(/C=N/OCc2ccc(Cl)cc2)c(C(F)(F)F)nn1C	2.3%
FC(F)Oc1ccccc1NC(=S)Nc1cccc(Cl)c1Cl	50.2% (active)
CCN(CC(=O)Nc1c(F)cccc1F)C(=O)c1cnc(C)cn1	1.7%
COC(=O)c1ccc(Sc2ccc(F)cc2)c(N)c1	-3%
O=C(NCc1ccncc1)C1CCN(C(=O)c2cccc(Cl)c2)CC1	0.5%
Nc1nnc(SCC(=O)NCC(=O)Nc2ccc(F)c(F)c2F)s1	-2.5%

Compound	inhibition
O=C(NC(Cc1c[nH]c2ccccc12)C(=O)O)/C(=C/c1ccco1)NC(=O)c1ccccc1 (stereo unspecified)	-1%
CC(=O)Nc1ccc(C(=O)CSc2nc3ccc(C)cc3[nH]2)cc1	-1.5%
COc1ccccc1CNC(=O)CCn1c(=O)sc2ccccc21	0.2%
c1ccc2c(C[n+]3csc4ccccc43)cccc2c1	-1.7%
CN(NS(=O)(=O)c1cccs1)c1ncc(C(F)(F)F)cc1Cl	2.5%
Nn1cnnc1N/N=C/c1cc([N+](=O)[O-])c(Cl)cc1Cl	0.6%
COCCn1c(CN2CCC(Cc3ccccc3)CC2)nc2c1c(=O)n(C)c(=O)n2C	83.7% (active)
O=C1CC(c2c(F)cccc2Cl)C(n2cncn2)C(O)=C1C1NCCc2ccccc21 (stereo unspecified)	5.6%
CCCCCN(C(=O)NC(=O)Nc1ccccc1C)S(C)(=O)=O	7.5%
O=[N+]([O-])c1cccc(C=NN=Cc2ccccc2O)c1	2.1%
O=C1NC[C@H](CCCCN2C[C@H](Cc3ccccc3)N(Cc3ccccc3)C(=O)C2=O)N(CCc2ccc(O)cc2)C1=O	-0.9%
COc1cc(C(=O)Nc2oc(-c3ccccc3)c(-c3ccccc3)c2C#N)cc(OC)c1OC	61.1% (active)
O=C(CNC(=O)c1ccccc1Br)NNC(=O)c1cccs1	-3.3%
COCCCn1c(=O)/c(=C/c2ccccc2OC(C)C)s/c1=C(\C#N)C(=O)Nc1ccc(C(=O)O)cc1	0.6%
CN(C)C(=O)c1cc(Br)ccc1Cl	1.1%
C=C(C)c1cccc(C(C)(C)NC(=O)NCCN(CC)CC)c1	1.1%
CSCCC(NC(=O)COc1ccccc1)C(=O)OCC(=O)c1cc2ccccc2o1 (stereo unspecified)	0%
CCc1noc(C)c1C(=O)Oc1ccc(N(C)S(=O)(=O)c2ccc(C)c(C)c2)cc1	0.2%
CCc1c(C)sc(NC(=O)c2cccs2)c1C(N)=O	-0.6%
COC(=O)C1CC2=C(CC(C)(C)CC2=O)N(c2ccccc2)C1=O (stereo unspecified)	-0.8%
CCCc1nn(C)c2c(=O)[nH]c(-c3cc(S(N)(=O)=O)ccc3OCC)nc12	-0.3%
Cc1ccc(F)cc1NC(=O)CSCc1c(C)noc1C	-0.3%
